# Potency and affinity values are given separately. Activity calls are given as the source filed them.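 How the source made its calls: active means signal drop whose fitted half-maximal potency is at most twice the top valid dose tested; inconclusive means flat curve inhibiting 30 to 70 percent, or a poor fit; inactive means the rest.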
# Molecular target: Endoplasmic reticulum aminopeptidase 2 (Homo sapiens) (UniProt Q6P179)
# Experiment: ERAP2 aminopeptidase inhibitors, dose response, selectivity assay for selective ERAP1 modulator project, biochemical, fluorescence plate reader, cherry-picked, set 2 (AID 743320)
# Conditions: recombinant ERAP2, Arg-AMC fluorescence, 1 h; series mostly up to 11 µM
# Sequence of Endoplasmic reticulum aminopeptidase 2 (Homo sapiens) (Q6P179 whole entry, looked up): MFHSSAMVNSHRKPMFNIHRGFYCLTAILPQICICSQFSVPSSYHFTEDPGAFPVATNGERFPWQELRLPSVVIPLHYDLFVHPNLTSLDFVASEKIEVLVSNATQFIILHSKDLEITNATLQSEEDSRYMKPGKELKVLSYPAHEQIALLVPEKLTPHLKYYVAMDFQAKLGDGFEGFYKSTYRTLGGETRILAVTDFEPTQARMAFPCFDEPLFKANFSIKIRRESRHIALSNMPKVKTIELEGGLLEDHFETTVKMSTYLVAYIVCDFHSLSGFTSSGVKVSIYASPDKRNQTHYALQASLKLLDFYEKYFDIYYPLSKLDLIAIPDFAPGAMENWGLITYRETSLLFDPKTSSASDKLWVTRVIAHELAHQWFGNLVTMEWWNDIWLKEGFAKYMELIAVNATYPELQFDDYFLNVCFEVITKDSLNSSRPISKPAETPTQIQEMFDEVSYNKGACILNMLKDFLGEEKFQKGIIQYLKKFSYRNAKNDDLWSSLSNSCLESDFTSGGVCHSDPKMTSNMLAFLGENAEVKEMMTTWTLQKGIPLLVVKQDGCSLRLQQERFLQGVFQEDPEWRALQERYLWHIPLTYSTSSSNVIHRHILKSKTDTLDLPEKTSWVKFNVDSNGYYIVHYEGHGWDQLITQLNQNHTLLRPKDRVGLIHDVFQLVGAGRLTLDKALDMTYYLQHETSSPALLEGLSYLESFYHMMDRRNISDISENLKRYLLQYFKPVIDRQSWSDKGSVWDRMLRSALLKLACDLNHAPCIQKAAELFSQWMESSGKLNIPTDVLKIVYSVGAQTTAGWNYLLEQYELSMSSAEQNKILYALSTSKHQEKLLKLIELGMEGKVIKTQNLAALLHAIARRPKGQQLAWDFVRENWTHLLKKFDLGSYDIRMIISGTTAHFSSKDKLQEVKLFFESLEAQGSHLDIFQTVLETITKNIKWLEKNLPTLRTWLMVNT
row,SMILES,outcome
1,Cc1noc(C)c1NC(=O)N(C)C[C@@H]1Oc2c(NC(=O)Nc3ccc(F)cc3)cccc2C(=O)N([C@H](C)CO)C[C@@H]1C,inactive
2,O=C(O)c1cccc(NC(=O)c2ccccc2NC(=O)c2cccc([N+](=O)[O-])c2)c1,inactive
3,C[C@@H]1CCCCO[C@@H](CN(C)C)[C@@H](C)CN([C@@H](C)CO)C(=O)c2cc(NS(=O)(=O)c3ccc(F)cc3)ccc2O1,inactive
4,CCn1cc(CN2CCCC(C(=O)Nc3ccc(-c4nc5ccccc5[nH]4)cc3)C2)c(C)n1 (configuration not stated),inactive
5,COc1ccc(CN(C)C[C@H]2OCCCC[C@@H](C)Oc3ccc(NS(=O)(=O)c4cccs4)cc3C(=O)N([C@@H](C)CO)C[C@@H]2C)cc1,inactive
6,COc1ccc(CN(C)C[C@@H]2OCCCC[C@@H](C)Oc3ccc(NS(=O)(=O)c4cccs4)cc3C(=O)N([C@H](C)CO)C[C@@H]2C)cc1,inactive
7,COc1ccc(C(=O)O)cc1S(=O)(=O)Nc1cc(C(F)(F)F)ccc1N1CCCCC1,inactive

# — PubChem BioAssay AID743320 (Broad Institute, 2014)
